Out of some 330,000 compounds screened, about 1,000 (0.3%) were called active. Roughly 3% stayed inconclusive and do not appear here. The call rests on the fitted dose curve; in most records, active means well fitted inhibition curve with a large enough effect; inconclusive means small, poorly fitted or top-dose-only effect; inactive means no such curve, though single readings can be large or run the other way; tested in mouse RAW 264.7 cells. The entries come from a sample that favours actives as a whole. Where a call stands in place of a potency, no number is given.
Potency means the concentration at half of the fitted maximal effect.

The nature of the assay: qHTS for Inhibitors of Cell Surface uPA Generation. Further: nearly all actives have a fitted effect of over 55% in size. To be noted: cell surface uPA generation assay; series mostly up to 38.3 µM. The source says: The overall objective of this project is to perform a quantitative high throughput screen (qHTS) to identify novel compounds that inhibit the generation of cell surface urokinase activity. The urokinase plasminogen activator (uPA) is one of the two primary endogenous systems that mediate plasminogen activation into plasmin. Members of this system, including uPA and its receptor (uPAR), are overexpressed in several malignant tumors. This system plays a major role in adhesion, migration, invasion and metastasis of cancer cells. Small molecule inhibitors of the uPA system will serve as probes to understand the molecular mechanisms of the uPA cascade and better understanding the microenvironmental circumstances that facilitate the activation of plasminogen by uPA, and finally may provide novel candidate agents for anticancer drug therapy.
[…] […] Upon inhibition of the uPA activation cascade, the subsequent cell surface uPA activity-dependent translocation of LF into the cytoplasm is inhibited. ATP-Lite is used to measure intracellular ATP concentrations, which remain increased if LF entry into the cytoplasm is inhibited. This validation assay was performed using a small set of validation compounds.
NIH Chemical Genomics Center [NCGC]
NIH Molecular Libraries Probe Centers Network [MLPCN]
Assay Submitter (PI): Thomas Bugge, National Institute of Dental and Craniofacial Research, NIH
Cultured RAW 264.7 were dispensed into 1536-well clear bottom, white walled tissue culture plates at a density of 4000 cells/well and were incubated overnight (12-16 h) at 37 C in a 5% CO2 incubator. Serially diluted compounds in 23 nl DMSO were added to cells. […] Compound and reagent-treated plates were incubated for 24 h at 37 C in a 5% CO2 incubator. Perkin Elmer ATPlitetrade mark 1 step (3 ul) was then added to each well. Luminescence was detected using a Perkin Elmer ViewLuxtrade mark plate reader.
1.Dispensing RAW 264.7 cells into 1536-well, white walled tissue culture plates at a density of 4000 cells/well (4 uL).
2.Incubation at 37 C in a 5% CO2 incubator overnight.
3.Serially diluting compounds (1:5 serial dilution; 0.0024 uM to […] final concentration) in 23 nl DMSO.
5.Incubating the compound and reagent-treated plates for 24 hours at 37 C in a 5% CO2 incubator.
6.Adding ATP-Lite (3 ul).
7.Reading plates by ViewLux with an exposure length of 5 seconds.
In general terms: In qHTS, concentration-response curves come from the screen itself.
With `NC(=O)c1ncn([C@@H]2O[C@H](CNCc3cnc(N4CCOCC4)s3)[C@@H](O)[C@H]2O)n1`, the Potency result was “inactive”.

Consider `COc1cc(/C=N\NC(=O)c2nonc2N)c(OC)cc1Br`, for which the Potency is 7.94 µM (active).

As to `O=C(Nc1ccn(CCCNCc2ccc3[nH]ccc3c2)c(=O)n1)OCc1ccccc1`, the Potency result was “inactive”.

In the case of `CN1CCN(CCCNC(=O)c2ccc(/C=C3\Oc4ccccc4N(Cc4ccc(Cl)cc4)C3=O)cc2)CC1`, the Potency result is “inactive”.

In the case of `CN(C)C(CNC(=O)c1cc2ccccc2o1)c1ccccc1` (stereo not given), the Potency entry was “inactive”.

As for `Cc1ccc2c(c1)C1CN(C)CCC1N2C(=S)Nc1ccc(OC(F)F)cc1` (stereo not given), the Potency entry was “inactive”.

`COc1ccc(NC(=S)NC2CCS(=O)(=O)C2)cc1` (stereo not given): the Potency entry was “inactive”.

With `CC(=NNC(=S)N1CCCCCC1)c1ccccn1`, the Potency entry is “inactive”.

Regarding `COC(=O)c1cc(OCC(=O)NC2CCCc3ccccc32)cc(C(=O)OC)c1` (stereo not given), the Potency entry is “inactive”.

Regarding `COc1cc(C)cc(CN2CCC(Cc3ccccc3)CC2)c1O`, the Potency entry was “inactive”.

On to `O=C(NCCCN1CCOCC1)c1ccc2c(c1)N(Cc1cccc(F)c1)C(=O)c1ccccc1S2`, for which the Potency result is “inactive”.

Take `CN(C(=O)c1cc2c(=O)n3ccccc3nc2s1)C1CCCCC1`: the Potency entry was “inactive”.

For the compound `Cc1ccc2nc(-c3ccc(Br)cc3)cn2c1`, the Potency is 2.82 µM (active).

With `Cc1c(/C=N\NC(=O)c2cc3ccccc3o2)c2ccccc2n1C`, the Potency is 3.55 µM (active).

Regarding `O=C(NCCc1ccccc1)c1cccc(NC(=O)c2ccccc2)c1`, the Potency entry is “inactive”.

`C[C@@H](NC(=O)[C@@H]1Cc2ccccc2CN1)C(=O)NC1CCCC1`: the Potency was 7.08 µM (active).

As for `NC(CSC1(c2ccccc2)c2ccccc2-c2ccccc21)C(=O)O` (stereo not given), the Potency result is “inactive”.

On to `Cc1ccc(S(=O)(=O)N2CCC(C(=O)N3CCCCCCC3)CC2)cc1`, for which the Potency entry was “inactive”.

On to `C[C@]12CCC(=O)C=C1C=CC1C2CC[C@@]2(C)C1CC[C@@]21CCC(=O)O1` (stereo not given in full), for which the Potency entry is “inactive”.

For `Cc1cc(NC(=O)C(C)SCC(=O)Nc2cccc(S(=O)(=O)N3CCCCCC3)c2)no1` (stereo not given), the Potency entry is “inactive”.

Consider `NNc1cccc(C=Cc2ccccc2)cc1=O`, for which the Potency entry was “inactive”.

With `CC1CCN(c2ccc(C(=O)NCc3ccc4c(c3)OCO4)cc2[N+](=O)[O-])CC1`, the Potency entry is “inactive”.

For the compound `Cc1cccc(-n2ncc(Cl)c(Cl)c2=O)c1`, the Potency is 10 µM (active).

Take `O=C(NCC1(N2CCCCC2)CCCCC1)c1cccc(S(=O)(=O)Nc2ccccc2Cl)c1`: the Potency result was “inactive”.

With `Cc1csc(NC(=O)c2ccc(C)s2)n1`, the Potency entry was “inactive”.

For `O=C(CC(=O)c1cccnc1)c1ccccc1`, the Potency entry was “inactive”.

Consider `Cc1cccc(NC(=S)N2CCC(C(=O)c3ccc(F)cc3)CC2)c1`, for which the Potency entry was “inactive”.

As to `O=C(CNC(=O)[C@@H]1Cc2ccccc2CN1)NC1CCCCC1`, the Potency result was “inactive”.

Regarding `COc1ccc(Br)cc1/C=N/Nc1ccc(S(=O)(=O)Nc2ccccc2C(=O)O)cc1[N+](=O)[O-]`, the Potency entry is “inactive”.

For `COc1cccc(/C=C/C(=O)Nc2ccc3c(c2)OCCO3)c1`, the Potency is 2.82 µM (active).

Turning to `COc1ccc(S(=O)(=O)N2C[C@H]3CON(C)[C@H]3C[C@H]2c2cccc(Br)c2)cc1`, the Potency entry was “inactive”.

`COc1cccc(CNC(=O)c2nnn(CC(=O)Nc3cc(Cl)ccc3C)c2N)c1`: the Potency result is “inactive”.

For `COc1cc(SC)ccc1C(=O)Nc1nc(C)cs1`, the Potency was 0.891 µM (active).

Take `O=C(NCc1cccc(C(F)(F)F)c1)c1cccc(S(=O)(=O)N2CCN(Cc3ccccc3)CC2)c1`: the Potency entry is “inactive”.

As to `OCCCNc1nccc(-c2cc(Nc3cccc(Cl)c3)ncn2)n1`, the Potency is 1.58 µM (active).

For `CCCCOc1ccc(CSC(=N)N)cc1[N+](=O)[O-]`, the Potency entry is “inactive”.

Consider `COc1ccc(C(=O)O/N=C(\N)c2ccccn2)cc1[N+](=O)[O-]`, for which the Potency result is “inactive”.

Turning to `Nc1c(C(=O)NCc2ccccc2)nnn1Cc1cccc(Cl)c1`, the Potency was 11.2 µM (active).

For `NC(=O)Nc1ccc(C(=O)OCC(=O)NC2CCCc3ccccc32)cc1` (stereo not given), the Potency entry is “inactive”.

For the compound `COC(=O)c1ccc(NCc2cc(O)ccc2O)cc1`, the Potency entry is “inactive”.

With `Cc1c(/C=N/N2C(=O)C3C4C=CC(C4)C3C2=O)c2ccccc2n1C` (stereo not given), the Potency entry was “inactive”.

As for `c1ccc(CCc2ccccn2)cc1`, the Potency entry is “inactive”.

For the compound `Cc1ccc2c(c1)C1CN(C)CCC1N2S(=O)(=O)c1cccc(F)c1` (stereo not given), the Potency result is “inactive”.

Take `CC(NC(=O)CCC(=O)N1CCN(S(=O)(=O)c2ccc(Cl)cc2)CC1)c1ccccc1` (stereo not given): the Potency entry was “inactive”.

`CCCC(O)(c1ccccc1)C(c1ccccc1)c1ccccn1` (stereo not given): the Potency entry was “inactive”.

For the compound `CCN(CC)CCNC(=O)c1ccc(NC(=O)c2cc(-c3ccncc3)nc3ccccc23)cc1`, the Potency was 10 µM (active).

For the compound `C=CCN(C(=O)Nc1ccc2c(c1)nc(C)n2C)c1ccccc1`, the Potency entry was “inactive”.

`COc1cc(SC)ccc1C(=O)NCCOc1ccccc1Cl`: the Potency result is “inactive”.

For the compound `CC(C)(C)c1nnc2sc(SCC(O)=C(C#N)c3nc4ccccc4[nH]3)nn2c1=O`, the Potency result is “inactive”.

`CC(=O)OCC(=O)C1(O)CCC2C3CC(C)C4=CC(=O)CCC4(C)C3C(O)CC21C` (stereo not given): the Potency result was “inactive”.

Take `COc1ccc(C(=O)Nc2cccc(NC(=O)c3ccc(OC)cc3OC)n2)c(OC)c1`: the Potency entry was “inactive”.

As to `Cc1ccc(-c2cn3cc(C)ccc3n2)cc1`, the Potency result was “inactive”.

Consider `Cn1c(CCN2CCCCCC2)nc2cc(NC(=O)Nc3ccccc3)ccc21`, for which the Potency result is “inactive”.

Consider `CC(C=Cc1ccccc1)=NNS(=O)(=O)c1ccc([N+](=O)[O-])cc1`, for which the Potency entry was “inactive”.

Take `COc1ccc(N=C2C=CC(=O)O2)cc1`: the Potency entry was “inactive”.

The values above are taken from PubChem BioAssay AID540303 (National Center for Advancing Translational Sciences (NCATS), 2011).
